Molecules are shown by their SMILES. The whole screen tested about 360,000 compounds, of which about 3,700 (1%) were called active. Roughly 2% stayed inconclusive and do not appear here.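 How the source made its calls: active means normalized GFP-positive differentiation at or above the plate's own cutoff, the solvent-only control mean plus 3 SD; inconclusive means no clear call, values can overlap the other calls; inactive means the rest.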 The full list was thinned out, with actives kept by preference.

The nature of the assay: HoxA9-arrested leukemia cell differentiation promoters – flow cytometry, MLPCN library, primary screen (AID 624256).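 On GFP+ MAC1+ double positive: cells exposed to compound for four days before flow analysis.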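 On normalized GFP-positive differentiation: cells exposed to compound for four days before flow analysis; 0% = DMSO wells and 100% = fulvestrant positive control at 5 µM.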 The following applies: ER-HoxA9 myeloid progenitors, lysozyme-GFP differentiation, at 10 µM; GFP+ MAC1+ double positive: measured here: differentiation confirmed by MAC1 staining, stronger effect = higher value; normalized GFP-positive differentiation: stronger effect = higher value. In general terms: A flow cytometer gives signals particle by particle.
For `Cc1noc(C)c1COC(=O)c1cc2ccccc2cc1O`, the GFP+ MAC1+ double positive was 1.2% and the call was inactive.
For `CCc1nc2c(OCc3ccccc3)cccn2c1N(C)C(=O)c1ccco1`, the GFP+ MAC1+ double positive was 1.6% and the compound was called inactive.
The matching figures for `CC1(C(=O)NS(=O)(=O)Cc2cccc(Cl)c2)CCN1C(=O)Cc1ccccc1` (stereo unspecified): 1.3% and “inactive”.
On the same counts, the results for `CSc1ccc(CN2CCC2(C)C(=O)Nc2ccc(C)c(O)c2)cc1` (stereo unspecified) are 0.4% and “inactive”.
For the compound `CCCNC(=O)c1cc2c(c(-c3cccc(-c4ccc(C#N)cc4)c3)n1)[C@@H](CCO)N(C(=O)CC)C2`, the GFP+ MAC1+ double positive came out at 0.7% and the call was inactive.
The matching figures for `Cc1ccc(S(=O)(=O)N2CC[C@H]3[C@@H](C2)C(=O)C[C@@H](c2ccccc2)N3S(=O)(=O)c2ccc(C)cc2)cc1`: 2.5% and “inactive”.
The matching figures for `FC(F)(F)Oc1ccccc1C(c1nnnn1C1CCCCC1)N1CCN(C/C=C/c2ccccc2)CC1` (stereo unspecified): 1.6% and “inactive”.
The matching figures for `CSc1ncccc1C(=O)Nc1ccc2c(c1)OCO2`: 1% and “inactive”.
`CC(=O)Nc1cccc(OCC(=O)/C=C2\N(C)c3ccccc3C2(C)C)c1`: the GFP+ MAC1+ double positive is 0.5% and the normalized GFP-positive differentiation was 24.3% (active).
For the compound `CCOC(=O)C(C(=O)c1ccccc1)C(c1ccccc1)c1nccc2ccccc12` (stereo unspecified), the GFP+ MAC1+ double positive came out at 0.2% and the outcome was inactive.
On to `CS(=O)(=O)N1CCN(c2ccc(C(=O)NC3C4CC5CC(C4)CC3C5)cc2[N+](=O)[O-])CC1` (stereo unspecified), for which the GFP+ MAC1+ double positive stood at 1% and the compound was called inactive.
On the same counts, the results for `CC(C)c1nc(SCC(=O)Nc2cccc(C(=O)O)c2)c2c3c(sc2n1)CCCC3` are 1.4% and “inactive”.
As to `C[C@]12c3[nH]c4ccc(Cl)cc4c3CCN1C(=O)[C@@H](CC(=O)NCCCn1ccnc1)C[C@@H]2C(=O)N1CCOCC1`, the GFP+ MAC1+ double positive turned out to be 0.6% and the result was inactive.
As to `CC12CCC(=O)C=C1CCC1C2C(O)CC2(C)C1CCC2(O)C(O)CO` (stereo unspecified), the GFP+ MAC1+ double positive is 1.1% and the compound was called inactive.
Consider `CCC(=O)c1ccc(OCC(=O)OCC(=O)N2CCc3ccccc3C2)cc1`, for which the GFP+ MAC1+ double positive is 0.4% and the normalized GFP-positive differentiation was 6.6% (active).
As for `Cc1cccc(N2CCN(C(=O)c3cccc(S(=O)(=O)N4CCc5ccccc5C4)c3)CC2C)c1` (stereo unspecified), the GFP+ MAC1+ double positive stood at 7.3% and the normalized GFP-positive differentiation is 31.5% (active).
For `COc1ccc(S(=O)(=O)NCCCCOc2ccc(Cl)cc2)cc1`, the GFP+ MAC1+ double positive was found to be 0.7% and the call was inactive.
On the same counts, the results for `COC(=O)[C@@]12C[C@@H](CC(=O)N3CCCCC3)C(=O)N(Cc3ccc4c(c3)OCO4)C1=CCC(C)(C)C2` are 1.1% and “inactive”.
In the case of `CN(C)CCNC(=O)/C(=C/c1cccc([N+](=O)[O-])c1)NC(=O)c1ccccc1`, the GFP+ MAC1+ double positive was 0.5% and the outcome was inactive.
For the compound `Cc1cc2nc3c(=O)n(Cc4ccccc4)c(=O)[nH]c3nc2cc1N`, the GFP+ MAC1+ double positive worked out at 5% and the normalized GFP-positive differentiation is 282% (active).
Turning to `OC[C@@H]1CN(Cc2ccncc2)C[C@H](n2cnc3c(N4CCN(c5ccccc5)CC4)ncnc32)O1`, the GFP+ MAC1+ double positive was 1.1% and the outcome was inactive.
On the same counts, the results for `O=C1Nc2ccccc2-n2nnnc2C1N1CCN(c2cccc(C(F)(F)F)n2)CC1` (stereo unspecified) are 1.4% and “inactive”.
The matching figures for `COc1ccccc1Cc1c(-c2ccc(Cl)cc2)nc2c3ccccc3ccn12`: 0.5% and “inactive”.
On the same counts, the results for `COc1ccc(C(c2nnnn2C2CCCC2)N2CCN(C/C=C/c3ccccc3)CC2)cc1` (stereo unspecified) are 0.9% and “inactive”.
Take `O=C(COC(=O)c1ccc(O)cc1O)NC(=O)c1ccccc1`: the GFP+ MAC1+ double positive turned out to be 0% and the call was inactive.
On the same counts, the results for `COC(=O)c1ccc2nc(-c3ccccc3)c(Cc3ccc(OC)cc3C)n2c1` are 1.4% and “inactive”.
For the compound `CCOc1ccc(-n2c(SCC(=O)Nc3cc(C(=O)O)ccc3Cl)nc3ccccc3c2=O)cc1`, the GFP+ MAC1+ double positive was determined as 1.1% and the compound was called inactive.
The matching figures for `COC(=O)[C@]12CCCCC=C1N(Cc1ccc3c(c1)OCO3)C(=O)[C@H](CC(=O)NCc1cccs1)C2`: 0.4% and “inactive”.
As to `CC1(C(=O)OCC(=O)Nc2ncc(Cl)cc2Cl)CC1(Cl)Cl` (stereo unspecified), the GFP+ MAC1+ double positive turned out to be 0.3% and the compound was classed as inactive.
Consider `Cc1c(C(=O)NCC2CC2)sc(=O)n1Cc1cccc(F)c1`, for which the GFP+ MAC1+ double positive stood at 4.3% and the call was inactive.
The matching figures for `CC1(C)OC(=O)C2=C(C[C@@H](C3CCCCC3)O[C@@H]2c2ccc(Cl)cc2)O1`: 0.8% and “inactive”.
Consider `O=C(c1ccc(C(F)(F)F)cc1)N1CCC(=O)N([C@H](COCc2ccccc2)Cc2ccccc2)CC1`, for which the GFP+ MAC1+ double positive was 0.6% and the call was inactive.
On the same counts, the results for `CCC(C(=O)NCc1ccccc1)n1c(Cc2cc(F)cc(F)c2)nc2ccccc21` (stereo unspecified) are 2% and “inactive”.
For the compound `CCOC(=O)C(C(=O)OCC)C(C#N)c1ccccc1` (stereo unspecified), the GFP+ MAC1+ double positive worked out at 3.3% and the normalized GFP-positive differentiation is 9.91% (active).
Turning to `O=C(Cc1cccs1)NCc1cccc(C(F)(F)F)c1`, the GFP+ MAC1+ double positive turned out to be 3.5% and the normalized GFP-positive differentiation is 341% (active).
As to `CC1(C)OC(=O)C2=C(C[C@@H](C3CC3)O[C@H]2CCc2cccc(Cl)c2)O1`, the GFP+ MAC1+ double positive was found to be 0.7% and the result was inactive.
On the same counts, the results for `COc1c(C(=O)N2CCCC2)ccc2ccccc12` are 0.8% and “inactive”.
For the compound `CS(=O)(=O)c1ccc2c(c1)SC1=NC(=O)/C(=C/c3ccco3)C(=N)N12`, the GFP+ MAC1+ double positive came out at 6.9% and the result was inactive.
As to `COc1ccccc1C(=O)Nn1c(-c2cccs2)nc2ccccc2c1=O`, the GFP+ MAC1+ double positive was determined as 0.5% and the outcome was inactive.
On the same counts, the results for `COc1ccccc1/C=C/C=N/NC(=O)CN1CCN(Cc2ccccc2)CC1` are 0.2% and “inactive”.
As to `C#Cc1ccc(NC(=O)C2(C)CCN2C(=O)Cc2ccc(-c3ccccc3)cc2)cc1` (stereo unspecified), the GFP+ MAC1+ double positive was 0.8% and the call was inactive.
In the case of `CCOc1ccc(C(=O)Nc2ccc(S(=O)(=O)NCC3CCCO3)cc2)cc1OCC` (stereo unspecified), the GFP+ MAC1+ double positive was 2.1% and the normalized GFP-positive differentiation is 18.3% (active).
With `CCCOc1ccc(C2=CSC3=NCCN23)cc1Cl`, the GFP+ MAC1+ double positive came out at 0.8% and the result was inactive.
On the same counts, the results for `CSCCC(C(=O)NC(C)(C)C)n1c(-c2ccccc2)nc2ccccc21` (stereo unspecified) are 4% and “inactive”.
On to `CN(CC(=O)Nc1ccc(Cl)c(C(F)(F)F)c1)C(=O)CCC(=O)c1ccccc1`, for which the GFP+ MAC1+ double positive amounted to 1% and the compound was called inactive.
Take `Cc1ccc2c(c1)c1ncn(Cc3ccc(F)cc3)c(=O)c1n2C`: the GFP+ MAC1+ double positive was found to be 2.8% and the normalized GFP-positive differentiation is 18% (active).
For the compound `O=C(C(=O)N1CCN(c2ccccc2)CC1)c1ccc2c(c1)OCO2`, the GFP+ MAC1+ double positive turned out to be 1% and the call was inactive.
On the same counts, the results for `CC(C)N(C(=O)[C@H]1C[C@H](CC(=O)NCCC2=CCCCC2)C(=O)N2CCc3c([nH]c4cc(CCC(=O)N(C)C)ccc34)[C@]12C)C(C)C` are 0.4% and “inactive”.
On to `Cc1cc(C)n(C(=O)c2ccc(C)c(S(=O)(=O)N3CCOCC3)c2)n1`, for which the GFP+ MAC1+ double positive amounted to 3.4% and the normalized GFP-positive differentiation was 11% (active).
For the compound `Cc1cc(C(=O)N2CCCC2(C)C(=O)O)c(C)o1` (stereo unspecified), the GFP+ MAC1+ double positive came to 1.3% and the compound was called inactive.
On the same counts, the results for `CN(CC(=O)Nc1cccc(F)c1)C(=O)CC1CCCC1` are 0.8% and “inactive”.
As for `CCCCCCCCN1C(=O)[C@H](CC(=O)NCC23CC4CC(CC(C4)C2)C3)C[C@@]2(C(=O)OC)CCCCC=C12`, the GFP+ MAC1+ double positive was 1% and the outcome was inactive.
With `N#CC1=C(N)Oc2c(ccc3cccnc23)C1c1ccncc1` (stereo unspecified), the GFP+ MAC1+ double positive was determined as 0% and the call was inactive.
On to `Cc1nc2cc(NC(=O)Nc3cccc(F)c3)ccc2n1C`, for which the GFP+ MAC1+ double positive came to 0.6% and the call was inactive.
In the case of `COc1ccccc1CNC(=O)C1CCN(S(C)(=O)=O)CC1`, the GFP+ MAC1+ double positive turned out to be 0.7% and the call was inactive.
`Cc1nn(-c2cc(Cl)ccc2N)c(=O)c2ccccc12`: the GFP+ MAC1+ double positive was 7.4% and the normalized GFP-positive differentiation was 51.3% (active).
With `CCc1nc2c(OCCOc3ccccc3)cccn2c1N(C)C(=O)c1ccc(OC)cc1`, the GFP+ MAC1+ double positive was found to be 0.8% and the call was inactive.
The matching figures for `c1ccc2c(c1)nnn2-c1ccncc1`: 0.8% and “inactive”.
